Assay outcomes as filed in PubChem BioAssay.
MITF inhib – MITF inhibition; 37,000 tested, 0.28% active; AID 2240; inhibition, % (test concentration not listed); TRPM1 promoter luciferase, luminescence, 24 h; in the data active means inhibition above about 85%; inconclusive means no clear call, values can overlap the other calls; inactive means below about 68%;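 further: human melanocyte line stably carrying TRPM1 promoter luciferase reporter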
NOMO-1 viab – STK33 inhibitor candidate reducing NOMO-1 cell viability. 37,000 tested, 7.5% active. AID 2330. inhibition, % (concentration not given with the values). NOMO-1 AML viability, CellTiter-Glo luminescence, 72 h; in the data active means inhibition above about 80%; inconclusive means no clear call, values can overlap the other calls
Hedgehog inh – Sonic Hedgehog pathway inhibition | Shh-LIGHT2 Gli-luciferase reporter, 30 h | inhibition, % (no concentration beside the values) | 22,000 tested, 2.1% active;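 active means mean inhibition across valid replicates above about 65%, limit read from the data; inconclusive means mean under the limit, yet half or more replicates past it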;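 further: pathway switched on by Shh-conditioned medium diluted 1 in 25 in low serum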
* = called active by the depositor; ? = inconclusive; . = no result given. Hits are enriched below; roughly 7.9% of the tested compounds scored in any of these assays.

SMILES	MITF inhib	NOMO-1 viab	Hedgehog inh
C[C@@H]1CN([C@H](C)CO)C(=O)c2cccc(NC(=O)Nc3cccc4ccccc34)c2O[C@@H]1CN(C)Cc1ccc(C(F)(F)F)cc1	6	98*	-15
COc1ccc(CCN2C(=O)CSC2=NC2CC2)cc1OC	-23	-14	.
C[C@@H]1CCCCO[C@@H](CN(C)Cc2ccc(Cl)c(Cl)c2)[C@@H](C)CN([C@H](C)CO)C(=O)c2cc(NC(=O)NC3CCCCC3)ccc2O1	25	112*	.
CSc1sc(-c2ccn[nH]2)c(-c2ccco2)c1C#N	2	28	25
COc1cc(O)c2c(=O)cc(-c3ccc(OC)c(-c4c(O)cc(O)c5c(=O)cc(-c6ccc(O)cc6)oc45)c3)oc2c1	?	108*	18
C[C@H]1CN([C@@H](C)CO)C(=O)c2cccc(NS(C)(=O)=O)c2O[C@@H]1CN(C)Cc1ccc(C(F)(F)F)cc1	-16	15	13
COc1cc(O)c(C(=O)/C=C/c2ccc(OC)c(OC)c2)c(OC)c1	-35	33	5
CSc1nc2ccccc2c(=O)n1C	-29	11	-5
COc1ccc(-c2nc3cc(C(C)C)ccc3o2)cc1NC(=O)COc1ccccc1C	-20	106*	.
C[C@H]1CN([C@@H](C)CO)C(=O)c2cccc(NC(=O)C3CC3)c2O[C@H]1CN(C)Cc1ccc(Cl)c(Cl)c1	-8	-2	-8
O=C(NCCCN1CCCC1=O)c1cc(-c2ccccc2)nc2ccccc12	-24	-27	.
C[C@H](CO)N1C[C@H](C)[C@@H](CN(C)Cc2ccc(C(=O)O)cc2)Oc2c(NC(=O)Nc3cccc4ccccc34)cccc2C1=O	15	11	-21
Cc1c(NC(=O)COc2ccc(I)cc2)cccc1C(=O)O	-88	28	.
O=C1c2c(O)cc(O)cc2OC(c2ccc(O)cc2)C1C1C(=O)c2c(O)cc(O)cc2OC1c1ccc(O)cc1 (stereo not given)	.	.	-42
C[C@@H]1CCCCO[C@H](CN(C)Cc2ccc3c(c2)OCO3)[C@@H](C)CN([C@H](C)CO)C(=O)c2cc(NS(=O)(=O)c3ccc(Cl)cc3)ccc2O1	-1	87*	27
C/C=C1/CN[C@H]2Cc3c([nH]c4ccccc34)C(=O)C[C@H]1C2C(=O)OC (stereo not given in full)	2	26	3
O=C(O)CC(Cc1ccccc1)C(=O)Nc1ccc(Cl)c(Cl)c1 (stereo not given)	-12	-15	.
C(=N\n1cnnc1)/c1ccco1	-9	9	-14
COC(=O)c1ccc(C)c(NC(=O)CN(c2ccc(F)cc2)S(C)(=O)=O)c1	-4	98*	.
C[C@@H]1CN([C@@H](C)CO)C(=O)c2cccc(NC(=O)Nc3ccc4c(c3)OCO4)c2O[C@H]1CN(C)Cc1ccc(C(=O)O)cc1	-49	14	-41
Cc1cc(C)nc(N(C#N)C(C(=O)c2ccccc2)c2ccccc2)n1 (stereo not given)	2	110*	.
CCOC(=O)c1c(NC(=O)CSc2nccc(C)n2)sc(C)c1C	30	18	.
C[C@@H]1CN([C@@H](C)CO)C(=O)c2cccc(NC(=O)CCCCCC(=O)Nc3ccccc3N)c2O[C@H]1CN(C)CC1CC1	13	128*	.
CCOC(=O)c1oc(C(=O)OCC)c(O)c1O	9	-9	-8
C[C@@H]1CN([C@@H](C)CO)C(=O)c2cc(NC(=O)Nc3ccccc3)ccc2O[C@H]1CN(C)Cc1ccc(C(F)(F)F)cc1	18	79	.
SMILES	MITF inhib	NOMO-1 viab	Hedgehog inh
C[C@H]1CN([C@@H](C)CO)C(=O)c2cc(NC(=O)Nc3ccccc3)ccc2O[C@@H]1CN(C)Cc1ccc(Cl)c(Cl)c1	-2	18	.
C/C=C(/C)C(=O)O[C@H]1CC(C)(C)C[C@H]2C3=CCC4[C@@]5(C)CC[C@H](O[C@@H]6O[C@H](C(=O)O)[C@@H](O[C@@H]7O[C@H](CO)[C@H](O)[C@H](O)[C@H]7O[C@@H]7O[C@H](CO)[C@@H](O)[C@H](O)[C@H]7O)[C@H](O)[C@H]6O[C@@H]6O[C@@H](C)[C@H](O)[C@@H](O)[C@H]6O)C(C)(C)C5CC[C@@]4(C)[C@]3(C)C[C@@H](O)[C@@]12CO (stereo not given in full)	92*	119*	99*
COc1c(O)c2c(=O)cc(OC)c3c4c(OC)cc(=O)c5c(O)c(OC)c(C[C@@H](C)OC(=O)c6ccccc6)c(c(c1C[C@@H](C)OC(=O)Oc1ccc(O)cc1)c23)c54	74	142*	72*
O=C(CC1(O)C(=O)Nc2ccc(F)cc21)c1ccco1 (stereo not given)	28	38	.
COc1cccc(S(=O)(=O)N2CCCC2C(=O)O)c1 (stereo not given)	-17	6	.
COc1ccc(CN(C)C[C@@H]2Oc3c(NC(=O)Nc4ccc(OC)cc4)cccc3C(=O)N([C@@H](C)CO)C[C@@H]2C)cc1	-13	15	-62
C[C@H]1CN([C@@H](C)CO)C(=O)c2cccc(NC(=O)c3ccc(-c4nccs4)cc3)c2O[C@H]1CN(C)Cc1ccc(C(=O)Nc2ccccc2N)cc1	-1	101*	.
O=C(Nc1ccc(OCc2nc3ccccc3s2)cc1)c1ccc(Cl)cc1	-23	18	.
COc1ccc(CN(C)C[C@@H]2Oc3c(NC(=O)Nc4ccccc4)cccc3C(=O)N([C@@H](C)CO)C[C@H]2C)cc1	22	100*	6
CCOc1ccc(OCC)c(S(=O)(=O)NC2CC(C)(C)NC(C)(C)C2)c1	1	3	.
COc1ccc(S(=O)(=O)Nc2ccc3c(c2)C(=O)N([C@H](C)CO)C[C@H](C)[C@H](CN(C)Cc2ccc(Oc4ccccc4)cc2)O3)cc1	-1	32	19
Cc1noc(C)c1NC(=O)Nc1ccc2c(c1)C(=O)N([C@H](C)CO)C[C@@H](C)[C@@H](CN(C)S(C)(=O)=O)O2	-1	-13	-4
Cc1ccc(S(=O)(=O)N(C)C[C@@H]2Oc3ccc(NC(=O)Nc4ccccc4)cc3CC(=O)N([C@H](C)CO)C[C@@H]2C)cc1	31	100*	-2
C[C@@H]1CN([C@H](C)CO)C(=O)Cc2cc(NC(=O)Nc3ccc(C(F)(F)F)cc3)ccc2O[C@H]1CN(C)Cc1ccc(Cl)c(Cl)c1	-1	31	-15
Cc1ccc(NC(=O)c2ccc3c(=O)n(Cc4ccco4)c(=S)[nH]c3c2)cc1Cl	-7	121*	42
C[C@H]1CN([C@@H](C)CO)C(=O)c2cc(NC(=O)Nc3cccc4ccccc34)ccc2O[C@@H]1CN(C)S(=O)(=O)c1cn(C)cn1	1	-15	.
C[C@@H]1CC(=O)C2=C(C1)C[C@@H](O)[C@@]1(O)C2C(=O)c2cccc(O)c2[C@@H]1O (stereo not given in full)	9	4	-12
CCCCCC[C@H](O)/C=C/CC1C(=O)CC[C@H](O)C1=O (stereo not given in full)	-11	2	-33
CC1=CCC(C(=O)O)C(C(=O)Nc2ccccc2NC(=O)c2ccc(C(F)(F)F)cc2)C1 (stereo not given)	-75	46	.
CC(C)CC(C(=O)c1ccccc1)c1ccccc1 (stereo not given)	-13	49	-22
Cc1ccc(C)c(OC(=O)CS(=O)c2ccccc2[N+](=O)[O-])c1 (stereo not given)	23	120*	.
CCOC(=O)c1c(NC(=O)c2ccc(NS(C)(=O)=O)cc2)sc2c1CCCC2	-20	6	.
O=c1[nH]c(SCc2n[nH]c(=S)n2-c2ccccc2)nc2ccccc12	-27	-2	.
